Data as given in PubChem BioAssay (NCATS).
Results filed as inconclusive are left out. Unmarked numbers belong to inactive results. Activity calls are given as the source filed them. Calls come from the whole dose curve; as a rule, active = well fitted inhibition curve with a large enough effect; inconclusive = small, poorly fitted or top-dose-only effect; inactive = no such curve, though single readings can be large or run the other way.

biological target: Retinaldehyde dehydrogenase 3 (Homo sapiens) (UniProt P47895); experiment: qHTS for Inhibitors of the Aldehyde Dehydrogenase Family (ALDH1A3) Validation screen (AID 2061312); details: ALDH1A3 enzyme inhibition qHTS validation, fluorescence; series mostly up to 84.7 µM; activity change, negative = inhibition: at the top concentration; note: % is set by controls: 0 for no effect and ±100 for the full control effect; nearly all actives have a fitted effect of over 45% in size

Structure (SMILES) | activity change, negative = inhibition | Potency
OC(CCN1CCCCC1)(c1ccccc1)C1CCCCC1 (configuration not stated) | 1.44% [at 42.4 µM] | 
CC(C)OC(=O)C(C)(C)Oc1ccc(C(=O)c2ccc(Cl)cc2)cc1 | 37.5% [at 42.4 µM] | 
CCN(CC)C(=O)c1ccc(O)c(OC)c1 | -0.0754% [at 42.4 µM] | 
Nc1nc(OCC2CCCCC2)c2[nH]cnc2n1 | 27.5% [at 42.4 µM] | 
C[C@H](NC(CCc1ccccc1)C(=O)O)C(=O)N1CCC[C@H]1C(=O)O (some centres not stated) | -16.8% [at 42.4 µM] | 
CCN(CC)CCCC(C)Nc1ccnc2cc(Cl)ccc12 (configuration not stated) | 9.16% [at 42.4 µM] | 
Cc1ccc(-c2cc(C(F)(F)F)nn2-c2ccc(S(N)(=O)=O)cc2)cc1 | 27.2% [at 42.4 µM] | 
CN1Cc2c(N)cccc2C(c2ccccc2)C1 (configuration not stated) | -16.2% [at 42.4 µM] | 
N[C@@H](Cc1c[nH]c2ccccc12)C(=O)O | -18.2% [at 42.4 µM] | 
NC(N)=NCCCCN=C(N)N | -6.69% [at 42.4 µM] | 
O=C(O)/C=C/c1cnc[nH]1 | -5.2% [at 42.4 µM] | 
Cc1cn([C@H]2CC(N=[N+]=[N-])[C@@H](CO)O2)c(=O)[nH]c1=O (some centres not stated) | 13.9% [at 42.4 µM] | 
O=c1cc(-c2ccccc2)[nH]c2nc(Cl)ccc12 | -9.61% [at 42.4 µM] | 
CC(C)c1c(C(=O)Nc2ccccc2)c(-c2ccccc2)c(-c2ccc(F)cc2)n1CC[C@@H](O)C[C@@H](O)CC(=O)O | 6.01% [at 42.4 µM] | 
CC(=O)O[C@]1(C(C)=O)CC[C@H]2[C@@H]3C=C(Cl)C4=CC(=O)[C@@H]5C[C@@H]5[C@]4(C)[C@H]3CC[C@@]21C |  | inactive
CC(C)(Oc1ccc(CCNC(=O)c2ccc(Cl)cc2)cc1)C(=O)O | 17.2% [at 42.4 µM] | 
O=C1CCC(c2ccc(-n3ccnc3)cc2)=NN1 | 8.69% [at 42.4 µM] | 
O=C(O)c1cccnc1Nc1cccc(C(F)(F)F)c1 | 18.9% [at 42.4 µM] | 
CCN(CC)CCOC(=O)C1(C2CCCCC2)CCCCC1 | -6.34% [at 42.4 µM] | 
NC1[C@H]2CN(c3nc4c(cc3F)c(=O)c(C(=O)O)cn4-c3ccc(F)cc3F)C[C@@H]12 (some centres not stated) | 40.6% [at 42.4 µM] | 
COc1cc2c(cc1O)CC[C@@H]1[C@@H]2CC[C@]2(C)[C@@H](O)CC[C@@H]12 | 28.2% [at 42.4 µM] | 
CC(C)NCC(O)COc1cccc2ccccc12 (configuration not stated) | 12.2% [at 42.4 µM] | 
O=Nc1c(-c2c(O)[nH]c3ccccc23)[nH]c2ccccc12 | -10.5% [at 42.4 µM] | 
CC[N+](CC)(CC)CC | 9.01% [at 42.4 µM] | 
COc1ccc(C(=O)/C(Cc2cc(OC)c(OC)c(OC)c2)=C(\C(=O)O)c2ccc3c(c2)OCO3)cc1 | 8.2% [at 42.4 µM] | 
Clc1ccc2c(c1)C(N1CCNCC1)=Nc1ccccc1O2 |  | inactive
CC(C)NC[C@H](O)c1ccc(O)c(O)c1 | -14.8% [at 42.4 µM] | 
c1ccc2c(c1)CCCC2C1=NCCN1 (configuration not stated) | 7.75% [at 42.4 µM] | 

biological target: Retinal dehydrogenase 2 (Homo sapiens) (UniProt O94788); experiment: qHTS for Inhibitors of the Aldehyde Dehydrogenase Family (ALDH1A2) Confirmation screens (AID 2061314); details: ALDH1A2 enzyme inhibition qHTS confirmation; series mostly up to 45.9 µM; activity, negative = inhibition: at the top concentration; note: nearly all actives have a fitted effect of over 65% in size; note: potency is the fitted concentration of half-maximal effect; for activity, negative = inhibition: % is set by controls: 0 for no effect and ±100 for the full control effect

Structure (SMILES) | outcome | Potency | activity, negative = inhibition
CN1Cc2sccc2C(c2ccc(O)c(O)c2)C1 (configuration not stated) | inactive |  | 
O=C1CCc2cc(OCCCCc3nnnn3C3CCCCC3)ccc2N1 |  | 7.94 µM (active) | 
CC(C)(C)OC(=O)N1CCC(c2ccc(NCc3ccc(-c4ccc(C#N)cc4)o3)cc2)CC1 |  | 8.91 µM (active) | 
CCCCCCN(CCCCCC)C(=O)Cc1c(-c2ccc(F)cc2)[nH]c2ccccc12 | inactive |  | 
O=C(O)CN(CCOCCOCCN(CC(=O)O)CC(=O)O)CC(=O)O |  |  | -8.03%
O=C(O)/C=C/c1ccc(O)c(O)c1 |  |  | 1.06%
CC(C)(C)OC(=O)N1CCN(c2cnc(NCc3ccc(-c4ccc(C#N)cc4)o3)nc2)CC1 |  | 8.96 µM (active) | 
CC(C)(C)OC(=O)N1CCN(c2cnc(NCc3ccc(-c4ccc(C#N)cc4)o3)cn2)CC1 |  | 1.79 µM (active) | 
CC(C)(C)OC(=O)N1CCN(c2ccc(NCc3ccc(-c4ccc(C#N)cc4)o3)nc2)CC1 |  | 25.1 µM (active) | 
CCC(NC(C)C)C(O)c1ccc(O)c(O)c1 (configuration not stated) | inactive |  | 

biological target: Retinaldehyde dehydrogenase 3 (Homo sapiens) (UniProt P47895); experiment: qHTS for Inhibitors of the Aldehyde Dehydrogenase Family (ALDH1A3) Primary screen (AID 2061315); details: ALDH inhibition qHTS; series mostly up to 56 µM; activity change, negative = inhibition: at the top concentration;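 note: plate controls were DMSO vehicle for no effect and reference inhibitor for full effect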

Structure (SMILES) | activity change, negative = inhibition
CC(C)(C)OC(=O)N1CCN(c2ccc(NCc3ccc(-c4ccc(C#N)cc4)o3)cn2)CC1 | 29.6%
CCN(CC)CCCC(C)Nc1ccnc2cc(Cl)ccc12 (configuration not stated) | 6.44% [at 11.2 µM]
Cc1ccc(-c2cc(C(F)(F)F)nn2-c2ccc(S(N)(=O)=O)cc2)cc1 | 28%
CC(C)(C)OC(=O)N1CCC(c2ccc(NCc3ccc(-c4ccc(C#N)cc4)o3)cc2)CC1 | 65.6%
CC(C)(C)OC(=O)N1CCN(c2cnc(NCc3ccc(-c4ccc(C#N)cc4)o3)nc2)CC1 | 0.158%
CC(C)c1c(C(=O)Nc2ccccc2)c(-c2ccccc2)c(-c2ccc(F)cc2)n1CC[C@@H](O)C[C@@H](O)CC(=O)O | 17.4% [at 16.9 µM]
CC(C)(C)OC(=O)N1CCN(c2cnc(NCc3ccc(-c4ccc(C#N)cc4)o3)cn2)CC1 | -1.26%
CC(=O)O[C@]1(C(C)=O)CC[C@H]2[C@@H]3C=C(Cl)C4=CC(=O)[C@@H]5C[C@@H]5[C@]4(C)[C@H]3CC[C@@]21C | 0.141%
CC(C)(C)OC(=O)N1CCN(c2ccc(NCc3ccc(-c4ccc(C#N)cc4)o3)nc2)CC1 | -9.28%
Clc1ccc2c(c1)C(N1CCNCC1)=Nc1ccccc1O2 | 3.12%

biological target: Aldehyde dehydrogenase 1A1 (Homo sapiens) (UniProt P00352); experiment: qHTS for Inhibitors of the Aldehyde Dehydrogenase Family (ALDH1A1) Confirmatory screens (AID 2061316); details: ALDH inhibition qHTS; series mostly up to 47.3 µM; activity change, negative = inhibition: at the top concentration; note: nearly all actives have a fitted effect of over 65% in size; note: potency is the fitted concentration of half-maximal effect; for activity change, negative = inhibition: % is set by controls: 0 for no effect and ±100 for the full control effect

Structure (SMILES) | activity change, negative = inhibition | Potency | outcome
Cc1ccc(S(=O)(=O)NC(=O)NN2CCCCCC2)cc1 | -8.57% |  | 
CC(C)(C)OC(=O)N1CCN(c2ccc(NCc3ccc(-c4ccc(C#N)cc4)o3)cn2)CC1 |  | 2.25 µM (active) | 
CC(C)(C)OC(=O)N1CCC(c2ccc(NCc3ccc(-c4ccc(C#N)cc4)o3)cc2)CC1 |  | 12.7 µM (active) | 
CCCCCCN(CCCCCC)C(=O)Cc1c(-c2ccc(F)cc2)[nH]c2ccccc12 |  |  | inactive
O=C(O)CN(CCOCCOCCN(CC(=O)O)CC(=O)O)CC(=O)O | -14% |  | 
O=C(O)/C=C/c1ccc(O)c(O)c1 | -12.4% |  | 
CC(C)(C)OC(=O)N1CCN(c2cnc(NCc3ccc(-c4ccc(C#N)cc4)o3)nc2)CC1 |  | 10.1 µM (active) | 
CC(C)(C)OC(=O)N1CCN(c2cnc(NCc3ccc(-c4ccc(C#N)cc4)o3)cn2)CC1 |  | 4.49 µM (active) | 
CC(C)(C)OC(=O)N1CCN(c2ccc(NCc3ccc(-c4ccc(C#N)cc4)o3)nc2)CC1 |  | 7.12 µM (active) | 
